{"source": "paper PMC13494018", "note": "Values without a mark were called inactive. No rule for the calls is given here."}
{"biological_target": "PDL1, Q9NZQ7", "sequence (Q9NZQ7 whole entry)": "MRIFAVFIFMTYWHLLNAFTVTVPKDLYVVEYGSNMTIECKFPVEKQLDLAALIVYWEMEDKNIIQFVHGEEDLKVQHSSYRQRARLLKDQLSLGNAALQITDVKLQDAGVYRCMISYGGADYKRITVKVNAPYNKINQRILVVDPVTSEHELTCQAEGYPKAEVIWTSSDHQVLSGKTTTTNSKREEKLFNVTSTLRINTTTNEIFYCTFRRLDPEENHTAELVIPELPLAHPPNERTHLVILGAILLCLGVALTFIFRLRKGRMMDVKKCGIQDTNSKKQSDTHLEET"}
{"binder": "d8r1_design_ppi_1162_dldesign_0_cycle1_af2pred (protein) MSLAEEAALEGQKNSPMLGAVLYGHAKRSDAAVAELLLEAAKGDAATARAQARAAAALLPPEEGARLVTDVTAALEADEKDK", "binding in a display sort": "not found"}
{"binder": "d8r1_design_ppi_1335_dldesign_0_cycle0_af2pred (protein) EAAAAATIEAAAKAAAEFTGLPVEEVLALAALAAADPAAARALRERLGEEDPLRAAAADVMLTVVAQAKRELA", "binding in a display sort": "not found"}
{"binder": "d8r1_design_ppi_701_dldesign_0_cycle1_af2pred (protein) EERRRRGEELLLEALALIGAAARDPAAAPAAVAALRAAAALVPELAPELERAAALVEAGLAAAKEAAAIVGSLALKMAS", "binding in a display sort": "not found"}
{"binder": "d8r1_design_ppi_227_dldesign_0_cycle1_af2pred (protein) GAKAKAKAVLDKAKEKLAEAMKAALDADESKKPEVYKLIAEAAAALAKGIAAYKAAKNEAQLKEAIAWFEKAIAAAEKAIKLAK", "binding in a display sort": "not found"}
{"binder": "d8r1_design_ppi_295_dldesign_0_cycle0_af2pred (protein) SLKEKAEKHLELAQKYAEKAGKLRGVKIEVKGANLEELKALRKEFGAWADEAAKAGDKETAIEATRAAAHLGEAIDLLEEL", "binding in a display sort": "not found"}
{"binder": "d8r1_design_ppi_584_dldesign_0_cycle0_af2pred (protein) AAARAAEAAALKAKAKEIAAEAFSYAALSSRDEEAKKEADKKIEELKKLAKEAKAKGLEEAAKFAEDFAEGAETLKKVVEEA", "binding in a display sort": "not found"}
{"binder": "d8r1_design_ppi_41_dldesign_0_cycle0_af2pred (protein) RGEEVLERVKESASRAMSLAAKDPSLSEKVLEALALASEAGRAIKTEGVEKGEELAKKAEELTKEIEEEAK", "binding in a display sort": "not found"}
{"binder": "d8r1_design_ppi_713_dldesign_0_cycle0_af2pred (protein) DEFLAEANAAAAATSPANAAALNAAFAAALAQSDVGEGIKTLAAAADALAAASTPADAANIGKATSYFIAYLSS", "binding in a display sort": "not found"}
{"binder": "d8r1_design_ppi_1045_dldesign_0_cycle0_af2pred (protein) SADTKEGADLFTKAAEQLLKVGEELLKKGKETGDEKLIKEALKYFEAAAAYAEAAATLAAKADAAAAAKAKELKEKAKKAAEEAKKAL", "binding in a display sort": "not found"}
{"binder": "d8r1_design_ppi_560_dldesign_0_cycle0_af2pred (protein) SAEEEEEKLREEAEKAVAEAKATAAAFKAQAATATPEKAAALNAAVAALAGLIKIAEDPEARRGASRAAKSVIAHAKRVLAA", "binding in a display sort": "not found"}
{"binder": "d8r1_design_ppi_477_dldesign_0_cycle1_af2pred (protein) SAEDVKRAAAGLKAAAKAYAALAAENKEVKEAAKELEKAAKLLLEDPEKGREKAAEESLKLNQLVIKAAD", "binding in a display sort": "not found"}
{"binder": "d8r1_design_ppi_891_dldesign_0_cycle0_af2pred (protein) SAVREEAERKAEEVAELAKKDPEKGLEAMKAYLEELVAAGHREAALYAAARAASLMFSDPSTLETAIAVSRYAAELAA", "binding in a display sort": "not found"}
{"binder": "d8r1_design_ppi_823_dldesign_0_cycle1_af2pred (protein) SSSEEEIDAKLEAAVAAVKEATALAKAAVAEGPAALPALEAFAAEKTAEFAKLGGVGAAAGAALQAVVDAARAQLA", "binding in a display sort": "not found"}
{"binder": "d8r1_design_ppi_587_dldesign_0_cycle1_af2pred (protein) MLTPEALNAIAKLGSEAGSLAAKATPEQKAEGRKLGELVAEKMLASSPEEALEIAKKLLEEGKKDLTYAVATATAASRVLRAYLQQLS", "binding in a display sort": "not found"}
{"binder": "d8r1_design_ppi_1118_dldesign_0_cycle0_af2pred (protein) SEGSEALARFAKSMAEVAKIKAEEAAKVDAEVAAIFKEAAKLYEEAAKAAKEDVEKGKKLLTEANKKMAEGLAAMKKKKA", "binding in a display sort": "not found"}
{"binder": "d8r1_design_ppi_895_dldesign_0_cycle1_af2pred (protein) MTPEAKSAFAAAQSLADAIKLGAKEGLLTPETRAALVEKLRAAAAEAAALDPAIAPQAAALAADAEAAAA", "binding in a display sort": "binds (active)"}
{"binder": "d8r1_design_ppi_271_dldesign_0_cycle0_af2pred (protein) AAAELAATIAAAAAAAAADGPRGLALLAGAILRAFPSLSAETLAEIIRLAAADPAAAAEAIAALAAAHPEAAPALAAALRAALAELA", "binding in a display sort": "not found"}
{"binder": "d8r1_design_ppi_516_dldesign_0_cycle1_af2pred (protein) AEEELRRQIEEQGERLEEAAEELRRLAEEARERDPAAGRALEAAAESLRGLVEIAKELDPGSAQGVIQVAERVAERARRLAEEYLAA", "binding in a display sort": "not found"}
{"binder": "d8r1_design_ppi_645_dldesign_0_cycle1_af2pred (protein) KIEKAKELLKKAKELLKEAKANPETAIEKAKAALADLSEAASLAAEAAKDPETKEEAEKLLAEAKKLGLEATQLLMKQSSLEEK", "binding in a display sort": "not found"}
